Only some compounds are listed: those with a hit (about 31% of all), similar ones and a draw of the others.
CYP2C9 activ: human CYP2C9 activators, primary screen, biochemical, luminescence; Cytochrome P450 2C9 (Homo sapiens), P11712; recombinant CYP2C9, luciferin-H conversion; active compounds read high; factor 1 = untreated enzyme, 0 = blocked; activation factor at 5 µM; hit rate 1.4% among 96,000; AID 1024, 2008;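 active = activation factor of 2 or more for CYP2C9 at a 5 µM dose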;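 also: 0 = sulfaphenazole-blocked wells and 1 = vehicle-only wells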
Target sequence (P11712 whole entry, looked up): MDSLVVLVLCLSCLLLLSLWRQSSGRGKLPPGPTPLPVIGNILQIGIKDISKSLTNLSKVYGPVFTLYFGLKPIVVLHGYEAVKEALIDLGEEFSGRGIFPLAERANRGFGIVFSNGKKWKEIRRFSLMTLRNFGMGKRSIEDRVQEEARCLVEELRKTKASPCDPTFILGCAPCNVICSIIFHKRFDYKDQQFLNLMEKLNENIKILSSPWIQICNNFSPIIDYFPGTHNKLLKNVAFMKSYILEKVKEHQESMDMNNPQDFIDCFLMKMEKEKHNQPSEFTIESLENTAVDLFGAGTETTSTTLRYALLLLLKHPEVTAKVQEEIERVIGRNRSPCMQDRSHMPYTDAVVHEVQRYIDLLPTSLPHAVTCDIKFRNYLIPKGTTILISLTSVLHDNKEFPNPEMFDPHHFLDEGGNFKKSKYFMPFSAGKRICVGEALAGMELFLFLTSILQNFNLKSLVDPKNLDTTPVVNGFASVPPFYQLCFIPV
CYP2C19 act: human CYP2C19 activators, primary screen, biochemical, luminescence; recombinant CYP2C19, luciferin-H EGE luminescence; active compounds read high; 0 = fully inhibited enzyme, 1 = untreated enzyme; activation factor at 5 µM; 96,000 tested, under 10 active;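 active = activation factor of at least 2 at 5 µM in the primary screen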;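 also: 0 = wells with 2.5 mM tranylcypromine and 1 = vehicle-only wells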
PLAP act: PLAP enzyme activators, biochemical, luminescence, HTS. activation fold at 20 µM. purified PLAP enzyme, luminescent substrate read-out; active compounds read high. hit rate 1.2% among 96,000. AID 696, 2007. Alkaline phosphatase, placental type (Homo sapiens), P05187; in the data active = activation fold above about 2
CYP2C19 inhib: blockers of cytochrome P450 2C19 activity – biochemical, luminescence, ADME assay, primary screen; inhibition, % at 5 µM; CYP2C19 Supersomes, luciferin-H EGE luminescence, 30 min; P33261; hit rate 21% among 96,000;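 active = CYP2C19 inhibition above a set limit at 5 µM in the primary screen, cut at about 50% in these data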;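 also: plate controls were negative control wells for no effect and 2.5 mM tranylcypromine positive control for full effect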
CYP2C9 inh: blockers of cytochrome P450 2C9 activity – biochemical, luminescence, ADME assay, primary screen | P11712 | CYP2C9 Supersomes, luciferin-H conversion | inhibition, % at 5 µM | hit rate 20% among 96,000 | AID 777, 2007;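 active = blocking of liver enzyme CYP2C9 beyond about 50% at 5 µM, limit read from the data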
Starred values were filed as active, the others as inactive; . = no result given.

SMILES | CYP2C9 activ | CYP2C19 act | PLAP act | CYP2C19 inhib | CYP2C9 inh
CCOC(=O)[C@@]1(C#N)C(c2ccc(Cl)c(Cl)c2)[C@H](C(N)=O)N2C=C(C(C)=O)C=C[C@H]21 (some centres undefined) | 1 | 0.8 | 1 | 19 | 3
CCC(=NCCCn1ccnc1)c1c(O)n(Cc2ccccc2)c(=O)[nH]c1=O | 0 | 0.1 | 2.1* | 94* | 97*
COc1ccc2c(c1)c(C(=O)CN1CCC3(CC1)OCCO3)c(C)n2Cc1ccccc1 | 0.8 | 0.8 | 1.5 | 15 | 16
Nc1c(C(=O)NCc2ccco2)c2nc3ccccc3nc2n1Cc1ccc(F)cc1 | 0.7 | 0.8 | 1.6 | 23 | 28
CCC(C)C12CN3CCN(CC(C)(C3)C1=O)C2 (centres undefined) | 0.2 | 0.2 | 0.9 | 76* | 77*
CCC(=NCCCN(C)C)c1c(O)n(-c2ccc(OC)cc2)c(=O)[nH]c1=O | 1.1 | 1.2 | 1 | -18 | -9
CCOC(=O)C1C(=O)NC23CCCC2C1c1ccccc1O3 (centres undefined) | 1 | 0.9 | 1 | 12 | 2
Cc1cccnc1NC1=NCC(C)S1 (centres undefined) | 1.1 | 1 | 0.9 | 0 | -10
CCCC1(CCC)C(=O)NC(=Nc2ccccc2)NC1=O | 0.5 | 0.9 | 1 | 7 | 54*
CN(C)C(=O)Oc1c(Cl)cc(Cl)c2ccccc12 | 3.1* | 0.7 | 1.3 | 32 | -210
CC(=O)Nc1ccc(OC(=O)N(C)c2ccccc2)cc1 | 0.9 | 0.9 | 0.9 | 12 | 5
Cn1c(=O)cc(OCC(=O)N2CCN(Cc3ccc4c(c3)OCO4)CC2)c2ccccc21 | 0.3 | 0.5 | 1.5 | 55* | 72*
CN(C)c1ccc(CN2CC=C(c3ccc(F)cc3)CC2)cc1 | 1.1 | 0.4 | 1.3 | 62* | -7
CN(C)C=C1C(=O)N(C2CCCCC2)C(=O)N(C2CCCCC2)C1=O | 0.9 | 1.1 | 1.3 | -6 | 7
O=P(NS(=O)(=O)c1ccc(Br)cc1)(Oc1ccccc1)Oc1ccccc1 | 0 | 0.6 | 1.7 | 42 | 98*
C=CCn1c(O)c(C(CC)=NC(C)c2ccccc2)c(=O)[nH]c1=O (centres undefined) | 0.4 | 0.3 | 1.1 | 66* | 63*
COc1ccc(/C=C2/C(=O)NC(=O)N(C3CCCCC3)C2=O)cc1CSc1ccccn1 | 0.8 | 0.4 | 1.2 | 56* | 23
CC(C)CCn1c(N)c(C(=O)OCC2CCCO2)c2nc3ccccc3nc21 (centres undefined) | 0.2 | 0.4 | 1.6 | 63* | 84*
O=C1C2CCCN2C(c2cccnc2)N1c1ccc(Cl)c(Cl)c1 (centres undefined) | 1.1 | 0.8 | 1 | 19 | -7
CC(N)Cc1c[nH]c2cc3c(cc12)OCCO3 (centres undefined) | 0.7 | 0.9 | 1.4 | 10 | 27
CCN(c1ccc(C(O)(C(=O)OC)C(F)(F)F)cc1)S(=O)(=O)c1ccccc1 (centres undefined) | 0.2 | 0 | 1.3 | 95* | 79*
CC1N(O)C2CCCCCC2N1O (centres undefined) | 1.1 | 1.1 | 1 | -15 | -8
Cc1c(C(=O)N2CCC3(CC2)OCCO3)sc2ncnc(N(C)c3ccccc3)c12 | 0.3 | 0.9 | 1.4 | 13 | 73*
COC(=O)C(O)(c1c[nH]c2ccccc12)C(F)(F)F (centres undefined) | 1.2 | 0.8 | 0.9 | 16 | -20
CCC(C)n1c(O)c(C(c2ccccn2)c2c(O)n(C(C)CC)c(=S)[nH]c2=O)c(=O)[nH]c1=S (centres undefined) | 0.6 | 1 | 1.5 | -3 | 36
SMILES | CYP2C9 activ | CYP2C19 act | PLAP act | CYP2C19 inhib | CYP2C9 inh
CC(NCc1ccccc1Cl)C(O)c1ccccc1 (centres undefined) | 1 | 0 | 1 | 96* | 1
COc1ccc2c(c1)CC1(CN2C)C(=O)NC(=O)N(CCc2ccccc2)C1=O (centres undefined) | 0.7 | 0.9 | 1.5 | 14 | 34
N#CC1=C(N)Oc2c(c(=O)oc3ccccc23)C1c1ccncc1 (centres undefined) | 0 | 0.4 | 1 | 57* | 96*
CCC(C)N1CCN(C(=O)Cc2ccccc2)CC1 (centres undefined) | 1 | 0.6 | 0.9 | 36 | 5
O=C1NC(=O)[C@]2(Cc3ccccc3N3CCN(c4ccccc4)CC32)C(=O)N1Cc1ccccc1 (some centres undefined) | 0.1 | 0.3 | 1.5 | 71* | 91*
COC(=O)c1cc(COc2cc(C)cc3oc(=O)c4c(c23)CCC4)c(C)o1 | 0 | 0.2 | 1 | 78* | 97*
CC(=O)OC1N=C(c2ccc(Cl)cc2)c2cc(Br)ccc2NC1=O (centres undefined) | 1.1 | 0.7 | 1.4 | 27 | -8
CN(C)c1ccc(NC(=O)CN2C(=O)CN=C(c3ccccc3)c3cc(Cl)ccc32)cc1 | 0.3 | 0 | 1.5 | 96* | 65*
C=CCn1c(O)c(C(C)=NCCN2CCOCC2)c(=O)[nH]c1=O | 1.1 | 1.1 | 1.1 | -14 | -14
O=C(c1ccccc1F)c1cn(Cc2ccccc2)c2ccccc12 | 1 | 0.4 | 0.9 | 60* | 2
CC(C)OC(=O)C1C(=O)NC2(C)CC1c1ccccc1O2 (centres undefined) | 0.9 | 0.4 | 1.1 | 60* | 13
CCC(=O)N1c2ccc(S(=O)(=O)CCC(=O)N3CCC4(CC3)OCCO4)cc2CC1C (centres undefined) | 0.8 | 0.7 | 1.1 | 25 | 24
CC(=NCCN1CCOCC1)c1c(O)n(Cc2ccccc2)c(=O)[nH]c1=O | 1 | 1.1 | 1.2 | -10 | -4
COc1ccccc1N1C(=O)NC(=O)C(CCc2ccncc2)(CCc2ccncc2)C1=O | 0.3 | 0.1 | 1 | 91* | 69*
O=c1c2ccccc2nc(N2CCCC2)n1-c1ccc(Cl)cc1 | 0.9 | 0.3 | 0.8 | 67* | 13
Cc1cccnc1-n1c(CN2C(=O)c3ccccc3C2=O)nc2ccccc2c1=O | 0.6 | 1.1 | 0.9 | -6 | 40
CCOC(=O)Cn1cc(C(=O)c2ccccc2F)c2ccccc21 | 0.5 | 0.3 | 0.9 | 68* | 48
CC12CN3CC(C)(CN(C1)C31CCSCC1)C2=O | 1 | 1 | 1.1 | -3 | -2
COc1ccc(Cn2c(N)c(C(=O)NCc3ccco3)c3nc4ccccc4nc32)cc1 | 0.2 | 0.4 | 1.5 | 59* | 84*
CCOC(=O)C(C)Oc1cc(C)cc2oc(=O)c3c(c12)CCCC3 (centres undefined) | 0.2 | 0.5 | 1 | 49 | 78*

Bioassay records from PubChem BioAssay.
